Article PMC8384837, “Expanding the binding specificity for RNA recognition by a PUF domain”
Residue numbers refer to the chain shown, from its start.

Legend:
Test in all cases: yeast three-hybrid, YBZ-1, SC-Leu-His + 0.5 mM 3-AT, 4 days
Settings in all cases: tags: N-Gal4 AD-HA kept; label: inside an RPR1-promoter hybrid RNA with tandem MS2 sites; ssRNA
PUM1 PUF domain R2-ARP = PUM1 PUF domain R2-ARP (Homo sapiens, UniProt Q14671 828-1176, N899A;Y900R;Q903P)
Procedure, shortened: (§1)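 Pumilio-1 PUF domain libraries, randomized (NNK) at the three base-contacting residues of each repeat, were co-expressed with matching RNA elements from a centromeric plasmid in strain YBZ-1 (LexA–MS2 coat fusion, HIS3 reporter). Transformants were plated on SC-Leu (input) and SC-Leu-His + 0.5 mM 3-AT (selection) for four days, and repeat regions were PCR-amplified and Illumina-sequenced. The interaction score is the log2 change in variant frequency from input to selection, with pseudocount 1 where absent.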

PUM1 PUF domain R1-KGN = PUM1 PUF domain R1-KGN (Homo sapiens, UniProt Q14671 828-1176, S863K;R864G;Q867N)
Procedure, shortened: as §1

PUM1 PUF domain R7-NRR = PUM1 PUF domain R7-NRR (Homo sapiens, UniProt Q14671 828-1176, S1079N;N1080R;E1083R)
Procedure, shortened: as §1

PUM1 PUF domain R6-LYG = target: T1, PUM1 PUF domain R6-LYG (Homo sapiens, UniProt Q14671 828-1176, N1043L;Q1047G)
T1 sequence: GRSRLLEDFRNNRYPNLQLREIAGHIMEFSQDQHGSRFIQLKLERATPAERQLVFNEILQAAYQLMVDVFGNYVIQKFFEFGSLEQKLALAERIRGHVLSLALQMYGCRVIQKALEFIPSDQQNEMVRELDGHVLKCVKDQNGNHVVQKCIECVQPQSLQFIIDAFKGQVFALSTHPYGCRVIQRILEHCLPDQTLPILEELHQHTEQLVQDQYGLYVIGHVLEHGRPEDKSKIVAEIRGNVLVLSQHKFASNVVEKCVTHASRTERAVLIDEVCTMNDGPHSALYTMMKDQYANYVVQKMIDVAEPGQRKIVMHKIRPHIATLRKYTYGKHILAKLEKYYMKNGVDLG
Procedure, shortened: as §1

PUM1 PUF domain R5-DWV = PUM1 PUF domain R5-DWV (Homo sapiens, UniProt Q14671 828-1176, C1007D;R1008W;Q1011V)
Procedure, shortened: as §1

PUM1 PUF domain R7-QFY = PUM1 PUF domain R7-QFY (Homo sapiens, UniProt Q14671 828-1176, S1079Q;N1080F;E1083Y)
Procedure, shortened: as §1

PUM1 PUF domain R6-CFH = target: T2, PUM1 PUF domain R6-CFH (Homo sapiens, UniProt Q14671 828-1176, N1043C;Y1044F;Q1047H)
T2 sequence: T1 sequence with L216C, Y217F, G220H
Procedure, shortened: as §1

## GGCUAGAACUAGUGGAUCCCCCGGCGCCCGGCGGCUCGAGCCCGGGUAAGUGUAAAAAGUCUGCAUGCCGCCGGGCGCCAUGCCUGCAGGUCGACUCUAGAAAACAUG
PUM1 PUF domain R2-ARP
  binding signal: 4.42 log2 enrichment (interaction score)

## GGCUAGAACUAGUGGAUCCCCCGGCGCCCGGCGGCUCGAGCCCGGGUAAGUGUAAAUUGUCUGCAUGCCGCCGGGCGCCAUGCCUGCAGGUCGACUCUAGAAAACAUG
PUM1 PUF domain R1-KGN
  binding signal: 4.31 log2 enrichment (interaction score)

## GGCUAGAACUAGUGGAUCCCCCGGCGCCCGGCGGCUCGAGCCCGGGUAAGUCUAAAUAGUCUGCAUGCCGCCGGGCGCCAUGCCUGCAGGUCGACUCUAGAAAACAUG
PUM1 PUF domain R7-NRR
  binding signal: 4.05 log2 enrichment (interaction score)

## GGCUAGAACUAGUGGAUCCCCCGGCGCCCGGCGGCUCGAGCCCGGGUAAGUGUAAAUAGUCUGCAUGCCGCCGGGCGCCAUGCCUGCAGGUCGACUCUAGAAAACAUG
PUM1 PUF domain R6-LYG
  binding signal: 4.49 log2 enrichment (interaction score)
PUM1 PUF domain R5-DWV
  binding signal: 2.8 log2 enrichment (interaction score)
PUM1 PUF domain R7-QFY
  binding signal: 4.21 log2 enrichment (interaction score)
PUM1 PUF domain R6-CFH
  binding signal: 2.76 log2 enrichment (interaction score)

## GGCUAGAACUAGUGGAUCCCCCGGCGCCCGGCGGCUCGAGCCCGGGUAAGUGUGAAUAGUCUGCAUGCCGCCGGGCGCCAUGCCUGCAGGUCGACUCUAGAAAACAUG
PUM1 PUF domain R5-DWV
  binding signal: 3.79 log2 enrichment (interaction score)

## GGCUAGAACUAGUGGAUCCCCCGGCGCCCGGCGGCUCGAGCCCGGGUAAGUUUAAAUAGUCUGCAUGCCGCCGGGCGCCAUGCCUGCAGGUCGACUCUAGAAAACAUG
PUM1 PUF domain R7-QFY
  binding signal: 2.24 log2 enrichment (interaction score)

## GGCUAGAACUAGUGGAUCCCCCGGCGCCCGGCGGCUCGAGCCCGGGUAAGUGAAAAUAGUCUGCAUGCCGCCGGGCGCCAUGCCUGCAGGUCGACUCUAGAAAACAUG
PUM1 PUF domain R6-CFH
  binding signal: 4.34 log2 enrichment (interaction score)
